Activity calls are given as the source filed them.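 Rule for the calls: active = viability increase at or above a cutoff of the median across tested compounds plus 3 SD (cut at about 8.5% in these data, passing the limit was not always enough); inconclusive = some gains above the cutoff, reason not given; inactive = the rest.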

The values below come from PubChem BioAssay.

The nature of the experiment: viability gain of MRP-1-high H69AR cells under doxorubicin, pilot screen, MRP-1 activator project, CellTiter-Glo, duplicate (AID 807).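 Note: compound pretreatment 18-22 h then 72 h combined with doxorubicin; 0% = doxorubicin alone and 100% = vehicle without doxorubicin.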 The following applies: H69AR viability with doxorubicin, CellTiter-Glo luminescence; at 10 µM; stronger effect = higher value.
Consider `CCN(CC)CCCNC(=O)c1cc2c(-c3ccc(Cl)cc3)nn(C)c2s1`, for which the viability increase is -8.12% (inactive).

For `O=C(NC1CCCC1)C(c1ccc(Cl)cc1)N1CCOCC1` (stereo not given), the viability increase is 1.37% (inactive).

Regarding `COC(=O)c1ccc2c(c1)NC(=O)C1CCCN21` (stereo not given), the viability increase was -0.72% (inactive).

With `O=C(Nc1ccc2c(c1)OCO2)c1ccncc1`, the viability increase is -0.85% (inactive).

For `COc1ccc(C2C3=C(CC(c4ccco4)CC3=O)Nc3ccccc3N2C(C)=O)cc1` (stereo not given), the viability increase was -2.47% (inactive).

As for `COc1cc(NC(=O)c2cc(C(C)C)on2)cc(OC)c1OC`, the viability increase was -1.85% (inactive).

As for `COc1ccc2ccccc2c1C1CC(=O)N2CN(C3CCCCC3)CSC2=C1C#N` (stereo not given), the viability increase is -4.9% (inactive).

For the compound `CCC(=O)c1ccc(OCC(=O)Nc2nn3cnnc3s2)cc1`, the viability increase is 1% (inactive).

Take `CCOC(=O)N1CCC(Nc2c(N3CCN(c4cc(Cl)ccc4C)CC3)c(=O)c2=O)CC1`: the viability increase was -2.34% (inactive).

`c1ccc(Sc2nc(N3CCCCC3)nc(N3CCCCC3)n2)nc1`: the viability increase was 0.32% (inactive).

Take `Cn1c(=O)c2c(nc(NCc3ccccc3)n2Cc2ccc(F)cc2)n(C)c1=O`: the viability increase was -5.47% (inactive).

As to `COc1ccc(-n2nnc3c(=O)n(CC(=O)N4CCCCC4)cnc32)cc1`, the viability increase is -0.73% (inactive).

As for `CCN(CC)CC(=O)Nc1cc(C)c2c(=O)oc3ccccc3c2n1`, the viability increase is -3.1% (inactive).

For `Nn1c(SCc2ccccc2)nnc1-c1ccco1`, the viability increase is -3.7% (inactive).

With `c1ccc(OCc2nnc3sc(C4COc5ccccc5O4)nn23)cc1` (stereo not given), the viability increase was -1.91% (inactive).

As for `Cn1cnnc1SCc1ccc(C#N)cc1Cl`, the viability increase was 0.63% (inactive).

Regarding `CCOc1ccc(C2C(C(=O)NC)=C(C)Nc3nc4ccccc4n32)cc1OC` (stereo not given), the viability increase was 0.24% (inactive).

For the compound `Cc1sc2nc(SCC(=O)OC(C)C)n(C)c(=O)c2c1C`, the viability increase is -1.84% (inactive).

Consider `O=C(O)CCc1n[nH]c(=S)[nH]c1=O`, for which the viability increase was -1.6% (inactive).

Take `COc1ccc(N2CCN(CCCNS(=O)(=O)c3ccc4c(c3)oc(=O)n4C)CC2)cc1`: the viability increase was 0.06% (inactive).

For `CCOc1cccc(NC(=O)c2ccc(S(=O)(=O)N3CCCC3)cc2)c1`, the viability increase is -2.68% (inactive).

As to `O=C(CSc1nc2c(c(=O)n1-c1ccc(Br)cc1)SCC2)NCC1CCCO1` (stereo not given), the viability increase was -1.02% (inactive).

In the case of `COc1cccc(N2C(=O)C3ON(c4ccccc4)C(c4cccs4)C3C2=O)c1` (stereo not given), the viability increase is -0.83% (inactive).

Regarding `CC(C)n1c(CCC(=O)O)ccc1-c1ccccc1`, the viability increase is -0.71% (inactive).

In the case of `Cn1c(C(=O)NC2CCCCC2)cc2c(=O)n(C)c3ccccc3c21`, the viability increase was -1.7% (inactive).

`Cc1c(C(=O)NCC2CCCO2)sc2nc(-c3ccc(F)cc3)cn12` (stereo not given): the viability increase is 1.26% (inactive).

Take `CCCCOC(=O)CCc1n[nH]c(=O)[nH]c1=O`: the viability increase is -1.14% (inactive).

On to `Cc1ccc(C(c2sc3ncnn3c2O)N2CCC(C)CC2)cc1` (stereo not given), for which the viability increase was 3.76% (inactive).

Take `C=CCc1ccccc1OCC(O)CN1CCN(c2ccccc2OC)CC1` (stereo not given): the viability increase is -4.59% (inactive).

Consider `CC(=O)NCC(=O)NC1(C(=O)NC2CCCC2)CCCCC1`, for which the viability increase was -0.35% (inactive).

On to `CCN1CCN(C(CNS(=O)(=O)c2ccc(OC)cc2)c2cccnc2)CC1` (stereo not given), for which the viability increase was -1.16% (inactive).

In the case of `CCCNC(=O)Cc1cc(=O)[nH]c(=O)[nH]1`, the viability increase is 0.56% (inactive).

Consider `O=C(Nc1ccccc1)OCCOc1ccccc1`, for which the viability increase was 2.54% (inactive).

Consider `Cc1nc2ccc(S(=O)(=O)NC(C(=O)NC3CCCC3)C(C)C)cc2s1` (stereo not given), for which the viability increase was -0.4% (inactive).

Consider `COc1ccc(OC)c(C2CC(=O)N3CN(c4ccccc4)CSC3=C2C#N)c1` (stereo not given), for which the viability increase was -4.09% (inactive).

Regarding `Brc1ccc(-c2nnc(-c3ccccc3Br)o2)cc1`, the viability increase was -1.12% (inactive).

For `CC12C(=O)N(c3ccccn3)C(=O)C1C1C=CC2C1` (stereo not given), the viability increase is -0.78% (inactive).

As for `Cc1c(C(=O)NCC2CCCO2)sc2nc(-c3ccccc3)cn12` (stereo not given), the viability increase is 0.89% (inactive).

With `Cc1ccc(C)c(C(=O)COC(=O)c2ccc(Br)o2)c1`, the viability increase was -0.26% (inactive).

For `CCOc1ccc(NS(=O)(=O)c2ccc3[nH]c(=O)oc3c2)cc1`, the viability increase is 1.01% (inactive).
